Results published in the supplement of paper PMC4206461.
Unmarked numbers belong to inactive results.

Legend:
[1] = tested on: Pseudomonas aeruginosa PA14 dppA1-A5 penta mutant + pBBR5.DppA1 (PA14_58350); experiment: respiration area under curve with compound as sole nitrogen source, 24 h (OmniLog AUC (arbitrary units)); higher = more respiration / better utilisation as nitrogen source, active = 2000 or more
Method: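 Biolog Phenotype MicroArray plates PM6-PM8: each di/tripeptide is the sole nitrogen source. Tetrazolium reduction was read in the OmniLog for 24 h at 37°C and summarised as area under the respiration curve (arbitrary units). Values below 2000 count as no respiration. Strain is the SBP penta mutant complemented with DppA1 on a plasmid under its native promoter. Lys/His/Cys peptides are excluded.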

[2] = tested on: Pseudomonas aeruginosa PA14 wild type; experiment: as above
Method: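 Biolog Phenotype MicroArray plates PM6-PM8: each di/tripeptide is the sole nitrogen source (IF-0 medium with succinate/ferric citrate and dye mix A). Tetrazolium reduction was read in the OmniLog every 15 min for 24 h at 37°C and summarised as area under the respiration curve (arbitrary units). The paper counts values below 2000 as no respiration and above 8000 as solid respiration. Replicate datasets are averaged.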

[3] = tested on: Pseudomonas aeruginosa PA14 dppBCDF deletion mutant; experiment: respiration area under curve with compound as sole nitrogen source, 24 h (OmniLog AUC (arbitrary units)); higher = more respiration / better utilisation as nitrogen source, active = 2000 or more; extreme values may be limits of the assay
Method: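 Biolog Phenotype MicroArray plates PM6-PM8: each di/tripeptide is the sole nitrogen source. Tetrazolium reduction was read in the OmniLog every 15 min for 24 h at 37°C and summarised as area under the respiration curve (arbitrary units). Values below 2000 count as no respiration. Strain is the dipeptide ABC transporter deletion mutant.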

NCC(=O)NCC(=O)NCC(=O)O (plate: PM8)
respiration area under curve [1]: 940
respiration area under curve [2]: 7740 (active)
respiration area under curve [3]: 5.75

CC[C@H](C)[C@H](N)C(=O)N[C@@H](CO)C(=O)O (plate: PM6)
respiration area under curve [1]: 3970 (active)
respiration area under curve [3]: 156

C[C@@H](O)[C@H](N)C(=O)NCC(=O)O (plate: PM7)
respiration area under curve [1]: 6220 (active)
respiration area under curve [2]: 8140 (active)
respiration area under curve [3]: 0.75

N[C@@H](Cc1ccc(O)cc1)C(=O)N[C@@H](Cc1c[nH]c2ccccc12)C(=O)O (plate: PM7)
respiration area under curve [1]: 2730 (active)
respiration area under curve [2]: 3280 (active)
respiration area under curve [3]: 1770

CC(C)C[C@H](N)C(=O)N[C@@H](C)C(=O)O (plate: PM6)
respiration area under curve [1]: 7500 (active)
respiration area under curve [3]: 7270 (active)

CC(C)[C@@H](NC(=O)CN)C(=O)O (plate: PM8)
respiration area under curve [1]: 0
respiration area under curve [2]: 0
respiration area under curve [3]: 0

NC(N)=NCCC[C@H](NC(=O)[C@@H]1CCCN1)C(=O)O (plate: PM8)
respiration area under curve [1]: 10300 (active)
respiration area under curve [3]: 7840 (active)

CSCC[C@H](N)C(=O)N[C@H](C(=O)O)C(C)C (plate: PM7)
respiration area under curve [1]: 3360 (active)
respiration area under curve [3]: 1430

C[C@H](N)C(=O)N1CCC[C@H]1C(=O)O (plate: PM6)
respiration area under curve [1]: 10700 (active)
respiration area under curve [2]: 12000 (active)
respiration area under curve [3]: 717

CC(C)C[C@H](NC(=O)[C@@H](N)[C@@H](C)O)C(=O)O (plate: PM7)
respiration area under curve [1]: 4760 (active)
respiration area under curve [2]: 7920 (active)
respiration area under curve [3]: 1070

O=C(O)CC[C@H](NC(=O)[C@@H]1CCCN1)C(=O)O (plate: PM8)
respiration area under curve [1]: 5380 (active)
respiration area under curve [3]: 0
